Screens as filed in PubChem.
Sampled rows, rich in hits. Any-hit rate of the full collection: about 2.1%.
FUS suppressor = suppressors of FUS proteinopathy in yeast. S. cerevisiae FUS-expressing, growth rescue, OD600, 24 h. Potency, µM (top dose mostly 76.6 µM), usual class: activators. hit rate 0.24% among 390,000. AID 1347120; further: nearly all actives have a fitted effect of over 55% in size
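Cultures pregrown in 2.5% raffinose medium are shifted to minimal medium containing 2% galactose to express toxic FUS. Compounds are tested at several concentrations. After 24hr at 30C, growth is quantified at 600 nm absorbance.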
TDP-43 yeast inh = TDP-43 toxicity inhibition in yeast. TDP-43 expressing yeast growth rescue, BacTiter-Glo, 24 h. AID 652104. Potency, µM (titrated, usually from 46.1 µM), actives largely listed as activators. hit rate 1.8% among 410,000; further: nearly all actives have a fitted effect of over 50% in size
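In this qHTS, compounds that restore growth of yeast expressing TDP-43 appear as activators. Cells (OD600=0.02, galactose medium, raffinose-pregrown) are incubated with compound 24 hr at 30 deg C and growth is quantified by BacTiter-Glo.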
Abeta yeast res = restores growth of yeast expressing A-beta42 peptide; yeast expressing A-beta42, growth rescue, OD600, 48 h; response scale: 0% DMSO, 100% iron-clioquinol control; Potency, µM (titrated, usually from 46.1 µM), hits mostly activators; hit rate 0.063% among 410,000; further: nearly all actives have a fitted effect of over 55% in size
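Growth rescue measured by 600 nm absorbance after 48 h yeast culture at 30 C with compound. Values normalized between DMSO and an equimolar ferric chloride plus clioquinol control.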
aSyn rescue = alpha-synuclein toxicity inhibition in yeast; Yeast expressing alpha-synuclein, growth rescue, BacTiter-Glo, 24 h; Potency, µM (doses to about 46.1 µM), hits mostly activators; hit rate 0.14% among 370,000; AID 652106; further: nearly all actives have a fitted effect of over 65% in size
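Galactose-induced alpha-syn yeast (OD600=0.02, raffinose-pregrown) + pinned cpd, 24 hr, 30 deg C; growth by BacTiter-Glo luminescence. Growth restoration scores as activation.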
Each line names hits and unclear results; the compound was inactive in the other large screens. The call rests on the fitted dose curve; in most records, active means well fitted curve in the direction sought with a large enough effect; inconclusive means small, poorly fitted or top-dose-only effect, or another doubt; inactive means no such curve, though single readings can be large; an effect the other way counts as inactive or inconclusive.

COP(=O)(O)[C@@H](CC(C)C)NC(=O)OCc1ccccc1	none (no result: TDP-43 yeast inh, Abeta yeast res, aSyn rescue)
Cc1ccccc1Nc1nc(N)nc(CSc2nc3ccccc3s2)n1	TDP-43 yeast inh 20µM (no result: FUS suppressor)
COc1cccc(N2CCN(Cc3nnc(-c4ccc5c(c4)OCO5)o3)CC2)c1	TDP-43 yeast inh inconclusive (no result: aSyn rescue)
O=C(Nc1ccccc1)N1CCN(c2ccc(F)cc2)CC1	none
CC(C)c1nc2sc3c(=O)[nH]cnc3c2c2c1CCC2	none
Cc1cc(F)ccc1NC(=O)c1c(C)oc2c1C1=NCCN1C=N2	none (no result: aSyn rescue)
COC(=O)CS(=O)(=O)c1nc2ccccc2nc1N1CCCCC1	TDP-43 yeast inh 20µM (no result: aSyn rescue)
COC(=O)C1=C(C(=O)OC)C(c2cc(Br)ccc2O)c2sc(=O)[nH]c2S1 (stereo not drawn)	none
Cc1cc(OCc2cc(C(=O)N(C)C3CCOC3)no2)cc(C)c1Cl (stereo not drawn)	TDP-43 yeast inh 12.6µM
COc1ccc(C(C)(NC(C)=O)c2nc(-c3ccc(F)c(Cl)c3)cs2)cc1 (stereo not drawn)	FUS suppressor inconclusive, TDP-43 yeast inh 35.5µM
O=C1CC(c2cccc(Cl)c2)c2cc3c(cc2N1)CCC3 (stereo not drawn)	aSyn rescue 4µM
O=C(CSc1c2c(nc3ccc(Cl)cc13)CCCC2)N1CCCCC1	TDP-43 yeast inh 15.8µM (no result: aSyn rescue)
CCCOc1ccc(-c2nnc(-c3ccco3)o2)cc1	TDP-43 yeast inh inconclusive
O=S(=O)(NCc1nc2cccnc2n1Cc1ccc(F)cc1)c1ccc2c(c1)CCCC2	none (no result: aSyn rescue)
CSc1ccc(CCNC(=O)CN2C(=O)COc3ccc(S(=O)(=O)N4CCCC4)cc32)cc1	none (no result: aSyn rescue)
Cc1nc2c(OCCOc3ccc(F)cc3)cccn2c1N(C)C(=O)CCC1CCCC1	none
Cc1ccc(C(=O)n2nc(C)c(S(=O)(=O)N3CCOCC3)c2C)cc1	none (no result: aSyn rescue)
Fc1ccc(-c2nc3ccc(Br)cn3c2Cc2cccc(Cl)c2)cc1	TDP-43 yeast inh 35.5µM
COc1ccc(Cc2nn3c(-c4cc(OC)c(OC)c(OC)c4)nnc3s2)cc1	FUS suppressor inconclusive, TDP-43 yeast inh 22µM
Cc1ccc(NC(=O)c2cc(-c3ccc(C)o3)nc3ccccc23)cc1	FUS suppressor inconclusive, TDP-43 yeast inh inconclusive
Cc1cc(-n2ccnc(NCCc3ccc(S(N)(=O)=O)cc3)c2=O)ccc1Br	none (no result: aSyn rescue)
COc1ccc(-c2cn[nH]c2-c2ccc(OC)cc2O)cc1	TDP-43 yeast inh 25µM, Abeta yeast res inconclusive, aSyn rescue 22µM
Nc1nc(Cl)cc(Nc2ccccc2Cl)n1	none
COC(=O)N1C(=O)[C@](CC(C)C)(c2ccccc2)N1C(=O)OC	TDP-43 yeast inh inconclusive
CCN1CCN(C(=O)Cn2c(-c3cccs3)cc3cc(Cl)ccc32)CC1	none (no result: aSyn rescue)
CCNC(=S)NN=C1c2ccccc2-c2ccccc21	TDP-43 yeast inh 12.6µM
COc1ccc2c(c1)-c1c(ssc1=S)C(C)(C)N2C(=O)CSC1=NCCS1	TDP-43 yeast inh inconclusive
O=C(Cc1ccccc1F)c1ccc(O)cc1O	Abeta yeast res inconclusive
CCc1cccc(Nc2c3c(nc4ncnn24)CCC3)c1	TDP-43 yeast inh 18µM
O=C(NCCn1cc(SCc2ccccc2Cl)c2ccccc21)c1cccs1	TDP-43 yeast inh inconclusive (no result: aSyn rescue)
CCOC(=O)/C=C/C(=O)OCC(=O)Nc1ccc([N+](=O)[O-])cc1	TDP-43 yeast inh 14µM (no result: Abeta yeast res)
CC(=O)N1CCc2c(sc3c2c(=O)n(CCc2ccccc2)c(=O)n3Cc2ccc(Cl)cc2)C1	FUS suppressor inconclusive, TDP-43 yeast inh 32µM (no result: aSyn rescue)
CCCCCCSc1cc(C)nc2ncnn12	TDP-43 yeast inh 25µM
Fc1cccc(F)c1CSc1nc2ccccc2[nH]1	TDP-43 yeast inh 12.6µM
CC(C)(C)C1CCc2nc(NC(=O)Cc3ccccc3)sc2C1 (stereo not drawn)	TDP-43 yeast inh 32µM (no result: aSyn rescue)
COC(=O)C1=C(O)CSC1=Nc1ccc(C)cc1	TDP-43 yeast inh 15.8µM (no result: FUS suppressor)
Cc1ccc(-c2nnc(Sc3nc4ccccc4o3)c3ccccc23)cc1	none
Fc1ccc(/C=N/n2c(C3CCCCC3)n[nH]c2=S)cc1	TDP-43 yeast inh inconclusive, Abeta yeast res 12.6µM
CN(Cc1ccccc1)C(=O)OCc1cn(Cc2cccc(C(F)(F)F)c2)nn1	none (no result: TDP-43 yeast inh, Abeta yeast res, aSyn rescue)
